Test results published in PubChem BioAssay (Tox21).
Records with an inconclusive call do not appear. Entries that show only a call come without a potency. Calls of active or inactive are those of the source. Calls follow the shape of the dose curve; as a rule, active = well fitted cell-killing curve with a large enough effect in the repeat runs; inconclusive = weak or mixed curves, or effect the other way; inactive = flat fitted curve, though single readings scatter.

Assay: qHTS RealTime-Glo MT Cell Viability Assay in HepG2 cells - 0 hour (AID 1224889); also: nearly all actives have a fitted effect of over 50% in size
Settings: RealTime-Glo luminescence; series mostly up to 76.8 µM
From the text: U.S. Tox21 Program National Center for Advancing Translational Sciences [NCATS] NIH Chemical Genomics Center [NCGC] U.S. Environmental Protection Agency [EPA] National Institutes of Environmental Health Sciences [NIEHS] National Toxicology Program [NTP] U.S. Food and Drug Administration [FDA] Tox21 Assay Overview: Measure of cell viability is critical in the cell-base assay. Analysis of cell viability is necessary for the characterization of cell responses to cytotoxic drugs and environmental stress. A RealTime-Glo MT Cell Viability Assay to monitor cell viability in real time of continues cell culture during 40 hours of compound treatment was used to screen Tox21 10K library compounds in HepG2 cells. The RealTime-Glo MT Cell Viability Assay is a nonlytic, homogeneous, bioluminescent method to measure cell viability in real time using a simple, plate-based method. The assay involves adding NanoLuc luciferase and a cell-permeant prosubstrate to cells in culture. Viable cells reduce the proprietary prosubstrate to generate a substrate for NanoLuc luciferase. This substrate diffuses from cells into the surrounding culture medium, where it is rapidly used by the NanoLuc Enzyme to produce a luminescent signal. The signal correlates with the number of viable cells, making the assay well suited for cytotoxicity studies.
Tox21 Assay Protocol Summary: The mixture of HepG2 cell suspension and reagents were dispensed at 600cells/6 ul/well in 1536-well tissue culture treated black solid bottom plates using a Multidrop dispenser. After the assay plates were incubated at a 37 C/5% CO2 incubator for 5 hours, 23 nL of compounds dissolved in DMSO, positive and negative controls was transferred to the assay plate by a pintool work station. The plates were incubated at 37 C for 40 hours. The luminescence intensity were measured at 0h, 8h, 16h, 24h, 32h and 40h time points using ViewLux plate reader during compound treatment.
In the case of `CC(C)(CO)COC(=O)C(C)(C)CO`, the Potency is reported as “inactive”. In the case of `CCCCCCCCC`, the Potency is reported as “inactive”. In the case of `Cn1c([N+](=O)[O-])cnc1COC(N)=O`, the Potency is reported as “inactive”. For `CCCCC(CC)COC(=O)CCCCCCCC(=O)OCC(CC)CCCC` (stereo not given), the Potency was “inactive”. For `CS(=O)(=O)c1ccc([C@@H](O)[C@@H](CO)NC(=O)C(Cl)Cl)cc1`, the Potency was “inactive”. In the case of `O=c1c(-c2ccc(O)cc2)coc2cc(O)ccc12`, the Potency is reported as “inactive”. In the case of `O=[N+]([O-])C(CO)(CO)CO`, the Potency is reported as “inactive”. For `CC1=C(/C=C/C(C)=C/C=C/C(C)=C/CO)C(C)(C)CCC1`, the Potency was “inactive”. With `O=Nc1ccc(O)cc1` the Potency was “inactive”. In the case of `OC[C@@H](O)[C@H](O)[C@H](O)[C@@H](O)CO`, the Potency is reported as “inactive”. With `CC(C)n1c(/C=C/[C@@H](O)C[C@@H](O)CC(=O)O)c(-c2ccc(F)cc2)c2ccccc21` the Potency was “inactive”. With `O=C(O)c1cc(-c2ccccc2)nc2ccccc12` the Potency was “inactive”. With `C=CC(=O)OCCCCCCCC(C)C` the Potency was “inactive”. For `OC1CCCC1`, the Potency was “inactive”. With `O=C(O)c1ccc([N+](=O)[O-])cc1` the Potency was “inactive”. For `O=C1O[C@H](CO)[C@@H](O)[C@H](O)[C@H]1O`, the Potency was “inactive”. With `C[C@@H]1O[C@@H](OC[C@H]2O[C@@H](Oc3c(-c4ccc(O)c(O)c4)oc4cc(O)cc(O)c4c3=O)[C@H](O)[C@@H](O)[C@@H]2O)[C@H](O)[C@H](O)[C@H]1O` the Potency was “inactive”. For `CCCCNC(N)=O`, the Potency was “inactive”. With `O=S(=O)(Oc1ccc(Cl)cc1Cl)c1ccccc1` the Potency was “inactive”. For `Cc1ccc(C)c(C)c1`, the Potency was “inactive”. For `CCCCOCCOCCOC(=O)CCCCC(=O)OCCOCCOCCCC`, the Potency was “inactive”. With `CC(C)Cc1ccccc1` the Potency was “inactive”. In the case of `CCOC(=O)/C=C\C(=O)OCC`, the Potency is reported as “inactive”. In the case of `CCc1ccccc1O`, the Potency is reported as “inactive”. For `O=C(Oc1ccccc1)c1ccc(O)cc1`, the Potency was “inactive”. For `C=C1CC[C@H](O)CC1=C/C=C1\CCC[C@]2(C)[C@@H]([C@H](C)/C=C/[C@H](C)C(C)C)CC[C@@H]12`, the Potency was “inactive”. With `CC(=O)CCc1ccccc1` the Potency was “inactive”. In the case of `NC(=O)NNc1ccccc1`, the Potency is reported as “inactive”. With `C=C1C2CCC(C2)C1(C)C` (stereo not given) the Potency was “inactive”. For `CC#C[C@]1(O)CC[C@H]2[C@@H]3CCC4=CC(=O)CCC4=C3[C@@H](c3ccc(N(C)C)cc3)C[C@@]21C`, the Potency was “inactive”. With `C=C(C)C(=O)OCCCCCCCCCCCC` the Potency was “inactive”. In the case of `CCOC(=O)[C@H](CCc1ccccc1)N[C@@H](C)C(=O)N1Cc2ccccc2C[C@H]1C(=O)O`, the Potency is reported as “inactive”. For `OCC#CCO`, the Potency was “inactive”. In the case of `CC[Si](OC(C)=O)(OC(C)=O)OC(C)=O`, the Potency is reported as “inactive”. In the case of `CC(=O)Nc1ccc(C(=O)O)cc1`, the Potency is reported as “inactive”. In the case of `CC(C)NCC(O)COc1cccc2ccccc12` (stereo not given), the Potency is reported as “inactive”. In the case of `NC(=O)/N=N/C(N)=O`, the Potency is reported as “inactive”. With `COCC(C)O` (stereo not given) the Potency was “inactive”. With `C=C(C)C(=O)OCCCCCC` the Potency was “inactive”. For `CCCCCC/C=C/CCCCCCCC(=O)O`, the Potency was “inactive”.
